Test results taken from PubChem BioAssay (Tox21).
Inconclusive results are not listed. Active and inactive are the calls of the source. Calls come from the whole dose curve.

assay: p53 small molecule agonists, cell-based qHTS assay with human liver microsomes (AID 1963577); settings: HCT-116 p53RE-bla with human liver microsomes, ratio, 16 h; series mostly up to 66 µM; activation: at the top concentration;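 note: p53 response element beta-lactamase reporter cells with liver microsomes plus NADPH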
Summary of the method: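 16 h, 37 C exposure of p53RE-bla cells to compounds with human liver microsomes and NADPH (0.5 mg/mL final each); detection via LiveBLAzer mixture, 2 h dark at room temperature.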
% is set by controls: 0 for no effect and ±100 for the full control effect.

Compound | Potency | activation
Oc1ccc2ccccc2c1 | inactive | –
CCOC(=O)c1ccc(C2CCC(NC[C@H](O)COc3ccc(O)c(NS(C)(=O)=O)c3)CC2)cc1 (some centres not stated) | – | -1.72% (inactive)
CCOC(=O)[C@@H](C)Oc1ccc(Oc2nc3ccc(Cl)cc3o2)cc1 | – | -11% (inactive)
COC(C(=O)O)c1ccccc1 (configuration not stated) | – | 3.61% (inactive)
CS(=O)(=O)Nc1ccc([N+](=O)[O-])cc1Oc1ccccc1 | inactive | –
CN(C)CC/C=C1\c2ccccc2COc2ccccc21 | – | -10% [at 30.3 µM] (inactive)
O=C(O)Cc1cc(I)c(Oc2ccc(O)c(I)c2)c(I)c1 | – | -9.48% (inactive)
Cn1c(N)nc2nc[nH]c2c1=O | – | 3.96% (inactive)
Cc1c(Nc2ncccc2C(=O)O)cccc1C(F)(F)F | – | 0.738% [at 30.3 µM] (inactive)
O=C(CS(=O)Cc1ccco1)NC/C=C\COc1cc(CN2CCCCC2)ccn1 (configuration not stated) | – | -1.4% [at 30.3 µM] (inactive)
O=P(c1ccccc1)(c1ccccc1)c1ccccc1 | – | 2.07% (inactive)
Oc1ccc(N=Nc2ccccc2)cc1 | – | -14.4% (inactive)
O=S(c1cc(Cl)cc(Cl)c1O)c1cc(Cl)cc(Cl)c1O | – | 0.735% [at 30.3 µM] (inactive)
CN(CCCN1c2ccccc2CCc2ccccc21)CC(=O)c1ccc(Cl)cc1 | – | -2.79% [at 30.3 µM] (inactive)
CC(C(=O)O)c1ccc2c(c1)[nH]c1ccc(Cl)cc12 (configuration not stated) | – | -6.9% [at 30.3 µM] (inactive)
c1ccc2sc(SSc3nc4ccccc4s3)nc2c1 | – | 13.9% [at 13.5 µM] (inactive)
C=C/C=C/C=C/CCCCC | – | -4.49% [at 13.5 µM] (inactive)
CCCCCCOC(=O)c1ccccc1 | – | 2.7% (inactive)
O=C1CCc2ccc(OCCCCN3CCN(c4cccc(Cl)c4Cl)CC3)cc2N1 | – | 0.181% [at 30.3 µM] (inactive)
O=C(O)CCCCCCCCCCCBr | – | 0.108% (inactive)
CC(=O)OCC=C(C)C | – | 0.296% [at 30.3 µM] (inactive)
NC1=NCC2c3ccccc3Cc3ccccc3N12 (configuration not stated) | – | 12.5% [at 30.3 µM] (inactive)
